Source: PubChem BioAssay
Compounds with a hit are over-represented: about 21% of the library has one in this group of screens.
NS1 inh – influenza NS1 inhibition. Potency, µM (titrated, usually from 46.1 µM). hit rate 0.4% among 270,000; calls by dose curve; note: actives are rising curves; nearly all actives have a fitted effect of over 50% in size
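A cell-based growth assay was used: compounds that relieve NS1-induced slow growth of budding yeast raise OD600. Assay medium was yeast nitrogen base with ammonium sulphate and -URA supplement, pH 6.0, with 2% galactose.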
Pf growth 96h – P. falciparum growth inhibition at 96 hour, primary screen for plastid delayed-death inhibitors; P. falciparum luciferase reporter growth, 96 h; Potency, µM (top dose mostly 28.7 µM), most hits filed as inhibitors; hit rate 6.9% among 320,000; AID 504834
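96 h incubation, 37 C, 5% CO2, of luciferase-reporter P. falciparum-infected RBCs (2% hematocrit, 0.05% parasitemia final) with test compounds; endpoint luminescence.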
Pf growth 48h – inhibits P. falciparum growth in the first generation, 48 h; P. falciparum luciferase growth in erythrocytes, 48 h; Potency, µM (series often up to 28.7 µM), usual class: inhibitors; hit rate 5.9% among 310,000; AID 504832
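Luminescence readout; reporter = integrated firefly luciferase in P. falciparum. RBC culture at 2% hematocrit, 0.1% parasitemia final, 37 C/5% CO2; decreased signal taken as growth inhibition.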
CHX counter – affects cycloheximide protein synthesis inhibition readout, counter-screen; cell reporter, cycloheximide protein synthesis inhibition counterscreen; max response, %; hit rate 12% among 300,000; AID 2314; in the data active = max response mostly above about 13%, no sharp cut-off; inactive = mostly below about 14%; note: read at 38.3 µM for the half of the compounds with a filed dose
Sm TGR inh – inhibitors of Schistosoma mansoni thioredoxin glutathione reductase. purified TGR, DTNB reduction, TNB absorbance 405 nm. Potency, µM (highest dose often 114 µM), hits mostly inhibitors. hit rate 3% among 360,000. AID 485364; note: nearly all actives have a fitted effect of over 60% in size
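First, TGR (20 nM dispensed) and NADPH were mixed with compound. Second, a 15 min room-temperature incubation followed. Third, further NADPH and then DTNB were added to start the reaction. Finally, TNB absorbance was monitored kinetically.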
Shiga inhibitor – Shiga toxin inhibition. Vero cells, Shiga toxin protein synthesis inhibition reporter. inhibition, % at 38.7 µM. hit rate 9.2% among 290,000; in the data active = inhibition mostly above about 28%, no sharp cut-off; inactive = mostly below about 43%
Hits are given with their value; [ ] = remark or other dose. Unless noted, calls come from the whole dose curve; as a rule, active = well fitted curve in the direction sought with a large enough effect; inconclusive = small, poorly fitted or top-dose-only effect, or another doubt; inactive = no such curve, though single readings can be large; an effect the other way counts as inactive or inconclusive.

How did COc1cccc(CCNC(=O)CC2C(=O)NCCN2Cc2ccc(Cl)c(F)c2)c1 (centres undefined) do in these assays?
NS1 inh: inactive; Pf growth 96h: inactive[5.75 µM]; Pf growth 48h: inactive; CHX counter: inactive; Shiga inhibitor: inactive

Results for CCC(C)NC(=O)CN1C(=O)c2cccc3cccc1c23 (centres undefined) ?
NS1 inh: inactive; Pf growth 96h: inconclusive; Pf growth 48h: inactive; CHX counter: inactive; Sm TGR inh: inactive; Shiga inhibitor: inactive

What do the screens show for `Cc1ccc(C)c(OCCn2cc(/C=C(\C#N)C(=O)NCc3cccs3)c3ccccc32)c1`?
NS1 inh: inactive; Pf growth 96h: 3.29µM; Pf growth 48h: 4.65µM; CHX counter: inactive; Sm TGR inh: inactive; Shiga inhibitor: inactive

How did C=CCc1ccc(OC)cc1 do in these assays?
Pf growth 96h: inactive; Pf growth 48h: inactive; Sm TGR inh: inactive

What do the screens show for `N/C(=N\OC(=O)Nc1ccccc1)c1cccc(C(F)(F)F)c1`?
NS1 inh: inactive; Pf growth 96h: inconclusive; Pf growth 48h: inconclusive; CHX counter: 28.9; Sm TGR inh: inactive; Shiga inhibitor: 43.1

Results for CC(O)CC(C(=O)NNc1ccccc1)C(=O)NNc1ccccc1 (centres undefined) ?
Pf growth 96h: inactive[5.75 µM]; Pf growth 48h: inactive[5.75 µM]; CHX counter: inactive; Sm TGR inh: inactive; Shiga inhibitor: inactive

Results for O=C1SC(SC(=Nc2ccccc2)Nc2ccccc2)C(=O)N1c1ccccc1 (centres undefined) ?
NS1 inh: inactive; Pf growth 96h: inactive; Pf growth 48h: inactive; CHX counter: 40.8; Sm TGR inh: inactive; Shiga inhibitor: 59.8

How did CCN(Cc1nc2cc(Cl)ccc2c(=O)[nH]1)C(=O)c1nn(C)c(=O)c2ccccc12 do in these assays?
Pf growth 96h: inconclusive; Pf growth 48h: 8.3µM; Sm TGR inh: inactive

How did O=C(COc1ccc(Cl)cc1)NCc1nnc2c3ccccc3c(-c3ccccc3)nn12 do in these assays?
NS1 inh: inactive; Pf growth 96h: 13µM; Pf growth 48h: inactive; CHX counter: inactive; Sm TGR inh: inactive; Shiga inhibitor: inactive

What do the screens show for `COc1cc(CNCCO)ccc1OCC(=O)Nc1ccc(Br)cc1`?
NS1 inh: inactive; Pf growth 48h: inconclusive; CHX counter: 24; Sm TGR inh: inactive; Shiga inhibitor: inactive

What do the screens show for `N/C(=N\OC(=O)Cc1cccs1)c1ccc(Cl)cc1`?
NS1 inh: inactive; Pf growth 96h: inactive; Pf growth 48h: inactive; CHX counter: 31.4; Sm TGR inh: inactive; Shiga inhibitor: 41.4

What do the screens show for `COc1ccc(Nc2nc(-c3ccc4c(c3)NC(=O)CO4)cs2)cc1`?
Pf growth 96h: inconclusive; Pf growth 48h: inconclusive; CHX counter: 27; Sm TGR inh: inactive; Shiga inhibitor: 128

How did Cc1cc(C)n(-c2ccccc2[N+](=O)[O-])n1 do in these assays?
NS1 inh: inactive; Pf growth 96h: inactive; Pf growth 48h: inactive; CHX counter: inactive; Sm TGR inh: inactive; Shiga inhibitor: inactive

How did Cc1nc(-c2ccc(S(=O)(=O)Nc3ccc(S(N)(=O)=O)cc3)cc2)co1 do in these assays?
NS1 inh: inactive; Pf growth 96h: 10µM; Pf growth 48h: inactive; CHX counter: inactive; Sm TGR inh: inactive; Shiga inhibitor: inactive

Results for CCOc1ccc(N2C(=O)C3C4C=CC(CC4)C3C2=O)c([N+](=O)[O-])c1 (centres undefined) ?
NS1 inh: inactive; Pf growth 96h: inconclusive; Pf growth 48h: inactive; CHX counter: inactive; Sm TGR inh: 50.1µM; Shiga inhibitor: inactive

How did Nc1c(S(=O)(=O)c2cccs2)c2nc3ccccc3nc2n1CCc1ccccc1 do in these assays?
NS1 inh: inactive; Pf growth 96h: 3.3µM; Pf growth 48h: inconclusive; CHX counter: inactive; Sm TGR inh: inactive; Shiga inhibitor: inactive

How did N=c1c2c(n(Cc3cccc(Cl)c3)c3c1CCC3)CCCC2 do in these assays?
NS1 inh: inactive; Pf growth 96h: inactive; Pf growth 48h: 0.26µM; CHX counter: inactive; Sm TGR inh: inactive; Shiga inhibitor: inactive

What do the screens show for `COc1cc(SC)ccc1C(=O)Nc1cccc(S(=O)(=O)NC2=NCCC2)c1`?
Pf growth 96h: inconclusive; Pf growth 48h: inconclusive; Sm TGR inh: inactive

What do the screens show for `CCCC1S/C(=N/N=C/c2ccc(C)cc2)N(Cc2ccc(OC)cc2)C1=O` (centres undefined)?
NS1 inh: inactive; Pf growth 96h: 10µM; Pf growth 48h: 4.1µM; CHX counter: inactive; Sm TGR inh: inactive; Shiga inhibitor: inactive

Results for CCCNC(=O)C1CCN(S(=O)(=O)c2ccc(Br)cc2)CC1 ?
NS1 inh: inconclusive; Pf growth 96h: inactive; Pf growth 48h: 4.7µM; CHX counter: inactive; Sm TGR inh: inactive; Shiga inhibitor: inactive

Results for Cc1[nH]c2ccccc2c1C(C[N+](=O)[O-])c1ccco1 (centres undefined) ?
Pf growth 96h: inactive; Pf growth 48h: inactive; CHX counter: inactive; Sm TGR inh: 22µM; Shiga inhibitor: inactive

How did O=C(Cn1nnc(-c2ccccc2NC(=O)c2cccs2)n1)Nc1ccccc1 do in these assays?
NS1 inh: inactive; Pf growth 96h: inactive; Pf growth 48h: inconclusive; CHX counter: inactive; Sm TGR inh: inactive; Shiga inhibitor: inactive

How did Cc1nc(-c2ccc(Cl)cc2)sc1CCNC(=O)C(=O)Nc1ccccc1C#N do in these assays?
Sm TGR inh: inactive

What do the screens show for `COc1cccc(NC(=O)c2sc3ncn(CC(=O)N4CCN(c5ccccn5)CC4)c(=O)c3c2C)c1`?
NS1 inh: inactive; Pf growth 96h: inconclusive; Pf growth 48h: inactive; CHX counter: inactive; Sm TGR inh: inactive; Shiga inhibitor: inactive

Results for CCn1c(C(C)NC(=O)c2cccs2)n[nH]c1=S (centres undefined) ?
NS1 inh: inactive; Pf growth 96h: inactive; Pf growth 48h: inactive; CHX counter: inactive; Sm TGR inh: inactive; Shiga inhibitor: inactive

What do the screens show for `Cc1noc(C)c1S(=O)(=O)N(CC(=O)Nc1ccc2c(c1)OCO2)c1ccc(C(C)C)cc1`?
NS1 inh: inactive; Pf growth 96h: inconclusive; CHX counter: inactive; Sm TGR inh: inactive; Shiga inhibitor: inactive

How did COC(=O)CSC1=NS(=O)(=O)c2ccccc21 do in these assays?
NS1 inh: inactive; Pf growth 96h: inactive; Pf growth 48h: inactive; CHX counter: inactive; Sm TGR inh: 2.51µM; Shiga inhibitor: inactive

What do the screens show for `COc1ccccc1N1N=C(c2ccc([N+](=O)[O-])cc2)CC1c1ccccc1` (centres undefined)?
NS1 inh: inactive; Pf growth 96h: inactive; Pf growth 48h: inconclusive; CHX counter: inactive; Sm TGR inh: inactive

How did O=C(N/N=C/c1cccc([N+](=O)[O-])c1)C1CC1c1ccccc1 (centres undefined) do in these assays?
NS1 inh: inactive; Pf growth 96h: 12µM; Pf growth 48h: inactive; CHX counter: inactive; Sm TGR inh: inactive; Shiga inhibitor: inactive

Results for COc1ccc2c(c1)OC[C@H]1[C@H]2N2C(=O)CN(Cc3ccc(C)cc3)C(=O)[C@@]2(C)[C@H]1c1ccccc1 ?
Pf growth 96h: inconclusive; Pf growth 48h: inconclusive; Sm TGR inh: inactive

What do the screens show for `COc1ccc(OCC(O)CNC(=O)Nc2cc(F)ccc2C)cc1` (centres undefined)?
NS1 inh: inactive; Pf growth 96h: inactive; Pf growth 48h: inactive; CHX counter: inactive; Sm TGR inh: inactive; Shiga inhibitor: inactive
